Most compounds without a hit are left out; they make up all but 0.5% or so of the library.
Tat transport: blocks Tat-dependent protein export in E. coli. hit rate 0.036% among 340,000. E. coli MC4100 TorA-mCherry Tat export, fluorescence. AID 488895. inhibition, % at 10 µM;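 active = mean replicate inhibition at least 50% and at least half of replicates individually reaching 50%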;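 also: exported cargo escapes ClpAP degradation while cytoplasmic cargo is degraded and loses fluorescence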
E coli growth-1: E. coli growth inhibition | Escherichia coli growth, OD600, 23 h; active compounds read low | OD600 absorbance (test concentration not listed) | hit rate 0.21% among 330,000;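 active = OD600 absorbance below the run mean of sample wells minus 3.6 SD, in any replicate, cut at about 0.56 in these data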
phage Ecoli inh: E. coli growth loss with phage present; growth absorbance; inhibition, % at 11.9 µM; hit rate 0.26% among 360,000; AID 651602; in the data active = inhibition above about 11%
E coli growth-2: bacterial growth inhibition, counter-screen for AddAB inhibitors; E. coli V3065 growth, OD600 absorbance, 18 h; inhibition, % at 11.9 µM; hit rate 0.27% among 330,000;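 active = inhibition above the campaign's mean inhibition across all tested compounds plus 3 SD, cut at about 9.9% in these data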;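 also: uninfected addAB+ strain grown without phage in ampicillin broth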
AddAB inh: less growth of phage-infected E. coli with AddAB. hit rate 0.29% among 330,000. inhibition, % at 11.9 µM. E. coli expressing H. pylori AddAB, absorbance growth. AID 435030; in the data active = inhibition above about 12%
AddAB confirm: growth loss of T4-infected E. coli expressing H. pylori AddAB, confirmed | hit rate 64% among 880 | inhibition, % at 11.9 µM | E. coli V3065 expressing H. pylori AddAB, T4 phage, OD; T4 phage with gene 2 nonsense mutations | shares compounds with AddAB inh;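 active = mean inhibition above a set limit taken from the earlier primary screen, cut at about 13% in these data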;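 also: higher means less bacterial growth since AddAB block lets phage replicate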
RecBCD counter: AddAB counter-screen: growth loss of RecBCD+ E. coli infected with mutant T4 phage; hit rate 73% among 880; inhibition, % at 11.9 µM; E. coli V66 + mutant T4 phage, OD growth; shares compounds with AddAB inh;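 active = mean inhibition above the mean of solvent-only control wells plus 3 SD, cut at about 4% in these data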;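 also: optical density read after an 18 h incubation at 37 °C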
bact viab count: counter-screen for AddAB inhibitors: inhibitors of bacterial viability; inhibition, % at 11.9 µM; shares compounds with AddAB inh; hit rate 35% among 880; absorbance (AddAB counterscreen); in the data active = inhibition above about 25%
RecBCD conf: confirmation: growth loss of phage-infected RecBCD+ E. coli (RecBCD inhibitor screen). E. coli V66 + T4 2- phage, growth OD. hit rate 45% among 890. inhibition, % at 11.9 µM. shares compounds with phage Ecoli inh;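 active = mean inhibition over triplicates exceeding the hit threshold derived in the original primary screen, cut at about 11% in these data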
Ecoli viability: bacterial viability inhibition counter-screen for RecBCD. hit rate 29% among 890. E. coli viability, absorbance (OD) growth. shares compounds with phage Ecoli inh. AID 651983. inhibition, % at 11.9 µM; in the data active = inhibition above about 20%;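 also: E. coli strain V66 grown with compound alone and no phage infection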
AddAB phage OD: growth loss of phage-infected AddAB E. coli, RecBCD counter-screen; shares compounds with phage Ecoli inh; E. coli expressing H. pylori AddAB + T4 phage, OD growth; gene 2 mutant T4, recBCD-deleted host; inhibition, % at 11.9 µM; hit rate 45% among 890;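 active = mean inhibition above the solvent-only control wells' mean plus 3 SD, cut at about 22% in these data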;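 also: higher means less bacterial growth from phage killing when AddAB is blocked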
Large screens that a line does not name were inactive (follow-up assays come after a bar, where shown).

NC(=O)C1CCNc2c(I)cc([N+](=O)[O-])cc2C(=O)NC(CCC(=O)O)C(=O)NC(CO)C(=O)N1 (configuration not stated)	none (no result: Tat transport, phage Ecoli inh, E coli growth-2, AddAB inh)
CCC(=O)NC(c1ccc(C)cc1)c1ccc2cccnc2c1O (configuration not stated)	phage Ecoli inh 24, E coli growth-2 29, AddAB inh 24 (no result: E coli growth-1) | AddAB confirm 22 | RecBCD counter 24 | bact viab count inactive | RecBCD conf 15 | Ecoli viability 21 | AddAB phage OD 29
Cc1nnc(NC(=O)CSc2ccc(-c3cccnc3)nn2)s1	none
CN1CCN(C(c2ccc(Cl)cc2)c2cc(Cl)c3cccnc3c2O)CC1 (configuration not stated)	phage Ecoli inh 16, E coli growth-2 19, AddAB inh 13 (no result: E coli growth-1) | AddAB confirm inactive | RecBCD counter 9.9 | bact viab count inactive | RecBCD conf inactive | Ecoli viability inactive | AddAB phage OD inactive
O=C1CCC(OCc2ccccc2)CCN1CCC(Sc1ccccc1)c1ccccc1 (configuration not stated)	none (no result: Tat transport, phage Ecoli inh, E coli growth-2, AddAB inh)
COc1ccc(Nc2nnc(SCc3cn4c(C)cccc4n3)s2)cc1	phage Ecoli inh 14, E coli growth-2 16, AddAB inh 16 | AddAB confirm 16 | RecBCD counter 12 | bact viab count inactive | RecBCD conf 13 | Ecoli viability inactive | AddAB phage OD inactive
c1cc(-c2ccoc2)n2ccnc2c1	none (no result: Tat transport, E coli growth-1, E coli growth-2, AddAB inh)
COc1cccc(NC(=O)Nc2ccc(C)c(Cl)c2)c1	none
CCOC(=O)C1C2COc3ccc(OC)cc3C2N2C(=O)CN(CCc3c[nH]c4ccccc34)C(=O)[C@@]12C (some centres not stated)	none (no result: Tat transport, phage Ecoli inh, E coli growth-2, AddAB inh)
O=C1CCC(O)CCN1C(CSc1ccc(Br)cc1)Cc1ccccc1 (configuration not stated)	none (no result: Tat transport, phage Ecoli inh, E coli growth-2, AddAB inh)
Oc1ccc(Cl)cc1Cc1cc(Cl)ccc1O	E coli growth-1 0.13, phage Ecoli inh 13, E coli growth-2 12, AddAB inh 13 | AddAB confirm inactive | RecBCD counter 14 | bact viab count inactive | RecBCD conf inactive | Ecoli viability inactive | AddAB phage OD inactive
CCCC(=O)NC(c1ccc(N(C)C)cc1)c1ccc2cccnc2c1O (configuration not stated)	phage Ecoli inh 26, E coli growth-2 28, AddAB inh 31 (no result: E coli growth-1) | AddAB confirm 25 | RecBCD counter 22 | bact viab count inactive | RecBCD conf 17 | Ecoli viability 24 | AddAB phage OD 29
CCCC(=O)NC(c1ccc(C(C)C)cc1)c1ccc2cccnc2c1O (configuration not stated)	phage Ecoli inh 21, E coli growth-2 27, AddAB inh 26 (no result: E coli growth-1) | AddAB confirm 21 | RecBCD counter 19 | bact viab count inactive | RecBCD conf 14 | Ecoli viability inactive | AddAB phage OD inactive
CCN(CC)c1ccc(/C=N/NC(=S)NCc2ccccc2)c(O)c1	phage Ecoli inh 14, E coli growth-2 15, AddAB inh 12 (no result: E coli growth-1) | AddAB confirm inactive | RecBCD counter 14 | bact viab count inactive | RecBCD conf inactive | Ecoli viability inactive | AddAB phage OD inactive
COc1ccc(/C=N\NC(=O)c2cc(O)c(O)c(O)c2)cc1COc1ccc(C(=O)OCC(C)C)cc1	phage Ecoli inh 12, E coli growth-2 10, AddAB inh 15 (no result: E coli growth-1) | AddAB confirm inactive | RecBCD counter 8.8 | bact viab count inactive | RecBCD conf inactive | Ecoli viability inactive | AddAB phage OD inactive
